According to PubChem BioAssay (EPA / NIEHS):
“And” between values parts separate entries of the source, which are not always exact repeats. Equal values may be shown once. Inconclusive results are not listed. Some structures have more than one record in an assay (separate samples or runs), and their calls can disagree. The source made the active and inactive calls. Rule for the calls, unless noted: active = hit-call score of the fitted dose curve at least 0.9, where 1 is the maximum; inactive = score below 0.9.

Tests used:
[1] = ATG_NFI_CIS: Attagene CIS-FACTORIAL HepG2 Assay for human Nuclear Factor I (NFI) (AID 2282989); details: HepG2 cis-regulatory reporter, NFI response element transcription; actives raise or lower the signal
Outline: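 Reporter transcription driven by endogenous transcription factors in HepG2 cells; 24 h treatment. Quantitation by labelled RT-PCR fragments on capillary electrophoresis, gain- or loss-of-signal relative to DMSO.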

[2] = target: Myc proto-oncogene protein (Homo sapiens) (UniProt P01106); test: ATG_Myc_CIS: Attagene CIS-FACTORIAL HepG2 Assay for human Myelocytomatosis (Myc) Proto-Oncogene Transcription Factor (AID 2282990); details: HepG2, Attagene cis-reporter transcription factor activity; actives raise or lower the signal
Sequence of Myc proto-oncogene protein (Homo sapiens) (P01106 whole entry, looked up): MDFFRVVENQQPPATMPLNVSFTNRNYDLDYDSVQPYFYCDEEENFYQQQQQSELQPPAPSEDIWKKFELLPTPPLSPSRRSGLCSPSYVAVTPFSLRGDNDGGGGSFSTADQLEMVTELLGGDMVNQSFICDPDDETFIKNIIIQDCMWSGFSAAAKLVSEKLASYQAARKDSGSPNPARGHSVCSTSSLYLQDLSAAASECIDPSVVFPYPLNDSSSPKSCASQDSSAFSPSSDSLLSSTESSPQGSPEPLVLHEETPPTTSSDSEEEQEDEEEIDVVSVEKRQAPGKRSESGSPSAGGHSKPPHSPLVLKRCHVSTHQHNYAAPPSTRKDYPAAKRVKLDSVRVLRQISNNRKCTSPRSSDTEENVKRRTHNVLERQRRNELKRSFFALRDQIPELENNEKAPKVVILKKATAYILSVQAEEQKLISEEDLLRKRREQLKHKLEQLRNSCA
Outline: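 Transiently transfected HepG2 cells bearing cis-promoter reporter units for endogenous transcription factors; 24 h exposure. Reporter mRNA measured by RT-PCR, 6-FAM primer extension, HpaI cut and capillary electrophoresis; bidirectional fit relative to DMSO.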

[3] = ATG_NRF2_ARE_CIS: Attagene CIS-FACTORIAL HepG2 Assay for human Nuclear Factor Erythroid 2 Related Factor 2 (NFR2) response to Antioxidant Response Elements (ARE) (AID 2282992); details: HepG2 Attagene ARE/NRF2 reporter, transcription factor activity; actives raise or lower the signal
Outline: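 Endogenous transcription factor activity read out as reporter transcript levels (RT-PCR plus capillary electrophoresis, fluorescence) in transiently transfected HepG2 cells. Measured at 24 h after dosing; gain or loss of signal fitted versus DMSO.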

[4] = ATG_Oct_MLP_CIS: Attagene CIS-FACTORIAL HepG2 Assay for human Octamer-Binding Transcription Factor (Oct) (AID 2282993); details: HepG2 Attagene cis-factorial Oct reporter, mRNA; actives raise or lower the signal
Outline: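 Transfected HepG2 cells, 24 h treatment. Reporter mRNA quantified by RT-PCR–capillary electrophoresis; bidirectional fitting against DMSO.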

[5] = target: Cellular tumor antigen p53 (Homo sapiens) (UniProt P04637); test: ATG_p53_CIS: Attagene CIS-FACTORIAL HepG2 Assay for human p53 Transcription Factor (AID 2282994); details: HepG2 p53 cis-element reporter, Attagene mRNA; actives raise or lower the signal
Sequence of Cellular tumor antigen p53 (Homo sapiens) (P04637 whole entry, looked up): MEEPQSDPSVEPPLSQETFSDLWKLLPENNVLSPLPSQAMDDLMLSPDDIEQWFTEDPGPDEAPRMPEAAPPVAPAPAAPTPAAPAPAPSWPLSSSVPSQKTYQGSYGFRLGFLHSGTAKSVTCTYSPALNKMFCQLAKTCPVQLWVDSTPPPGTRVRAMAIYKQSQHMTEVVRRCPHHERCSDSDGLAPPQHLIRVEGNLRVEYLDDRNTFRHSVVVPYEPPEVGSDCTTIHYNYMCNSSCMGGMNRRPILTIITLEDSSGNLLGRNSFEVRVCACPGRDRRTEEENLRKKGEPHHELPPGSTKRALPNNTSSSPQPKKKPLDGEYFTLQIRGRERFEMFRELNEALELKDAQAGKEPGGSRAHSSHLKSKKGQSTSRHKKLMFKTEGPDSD
Outline: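 Endogenous p53 activity read in transiently transfected HepG2 from a cis-element-driven reporter transcript after 24 h exposure. RNA reverse-transcribed, PCR-amplified, fluorescently labelled and sized by capillary electrophoresis; gain or loss fitted against DMSO baseline.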

[6] = BSK_3C_TissueFactor: BioMAP Diversity Plus: 3C Assay for Tissue Factor Biomarker Activity (AID 2282997); details: BioMAP 3C HUVEC, tissue factor biomarker readout; actives raise or lower the signal
Outline: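 In this endothelial system, HUVEC are treated for 24 h and Tissue Factor is assessed by ELISA, normalised to DMSO.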

[7] = BSK_3C_uPAR: BioMAP Diversity Plus: 3C Assay for Urokinase-type plasminogen activator receptor (uPAR) Biomarker Activity (AID 2282998); details: BioMAP 3C HUVEC, uPAR biomarker ELISA; actives raise or lower the signal
Outline: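 Readout: ELISA for surface uPAR. System: human umbilical vein endothelial primary cells, 24 h after chemical exposure. Analysis: bidirectional fit, DMSO baseline.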

[8] = BSK_3C_VCAM1: BioMAP Diversity Plus: 3C Assay for Vascular cell adhesion molecule 1 (VCAM1) Biomarker Activity (AID 2282999); details: BioMAP 3C HUVEC, VCAM1 ELISA, cytokine-stimulated; actives raise or lower the signal
Outline: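 HUVEC primary cells, 24 h compound exposure; VCAM-1 by ELISA; gain/loss of signal fitted bidirectionally vs DMSO baseline.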

[9] = BSK_4H_Eotaxin3: BioMAP Diversity Plus: 4H Assay for Eotaxin 3 Biomarker Activity (AID 2283000); details: primary human endothelial cells (HUVEC); actives raise or lower the signal
Outline: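 ELISA quantitation of CCL26 (Eotaxin-3) protein from chemically dosed human vascular endothelial cells at 24 h; increases and decreases both scored relative to DMSO-treated baseline.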

[10] = target: human Peroxisome Proliferator-activated Receptor alpha (PPARa), PPARA (gene 5465) (UniProt Q07869); test: ATG_PPARa_TRANS: Attagene TRANS-FACTORIAL HepG2 Assay for human Peroxisome Proliferator-activated Receptor alpha (PPARa) (AID 2283001; active = hit-call score of the fitted dose curve at least 0.9, where 1 is the maximum;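 for AC50: potency for gain of reporter signal over DMSO so agonist or activator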)
Sequence of human Peroxisome Proliferator-activated Receptor alpha (PPARa), PPARA (gene 5465) (Q07869 whole entry, looked up, the tested form may be a part): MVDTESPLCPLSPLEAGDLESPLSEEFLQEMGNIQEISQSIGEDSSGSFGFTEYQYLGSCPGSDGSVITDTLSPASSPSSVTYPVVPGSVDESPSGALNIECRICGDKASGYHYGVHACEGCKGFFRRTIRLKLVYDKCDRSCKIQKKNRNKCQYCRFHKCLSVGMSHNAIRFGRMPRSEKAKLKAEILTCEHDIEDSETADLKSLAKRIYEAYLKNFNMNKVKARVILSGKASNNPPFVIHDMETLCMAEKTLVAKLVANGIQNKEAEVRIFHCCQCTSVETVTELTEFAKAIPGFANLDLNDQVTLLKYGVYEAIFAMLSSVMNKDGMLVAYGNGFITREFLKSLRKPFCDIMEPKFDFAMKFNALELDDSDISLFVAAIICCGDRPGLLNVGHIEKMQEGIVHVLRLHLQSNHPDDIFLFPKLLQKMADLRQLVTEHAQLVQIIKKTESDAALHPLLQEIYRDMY
Outline: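 Transient HepG2 transfection, GAL4-UAS reporters, NR-Gal4 chimeras; 24 h compound exposure. Readout: reporter transcripts by RT-PCR, 6-FAM primer extension, HpaI digest, capillary electrophoresis. Positive direction vs DMSO baseline.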

[11] = target: human Peroxisome Proliferator-activated Receptor delta (PPARd), PPARD (gene 5467) (UniProt Q03181); test: ATG_PPARd_TRANS: Attagene TRANS-FACTORIAL HepG2 Assay for human Peroxisome Proliferator-activated Receptor delta (PPARd) (AID 2283002; active = hit-call score of the fitted dose curve at least 0.9, where 1 is the maximum)
Sequence of human Peroxisome Proliferator-activated Receptor delta (PPARd), PPARD (gene 5467) (Q03181 whole entry, looked up, the tested form may be a part): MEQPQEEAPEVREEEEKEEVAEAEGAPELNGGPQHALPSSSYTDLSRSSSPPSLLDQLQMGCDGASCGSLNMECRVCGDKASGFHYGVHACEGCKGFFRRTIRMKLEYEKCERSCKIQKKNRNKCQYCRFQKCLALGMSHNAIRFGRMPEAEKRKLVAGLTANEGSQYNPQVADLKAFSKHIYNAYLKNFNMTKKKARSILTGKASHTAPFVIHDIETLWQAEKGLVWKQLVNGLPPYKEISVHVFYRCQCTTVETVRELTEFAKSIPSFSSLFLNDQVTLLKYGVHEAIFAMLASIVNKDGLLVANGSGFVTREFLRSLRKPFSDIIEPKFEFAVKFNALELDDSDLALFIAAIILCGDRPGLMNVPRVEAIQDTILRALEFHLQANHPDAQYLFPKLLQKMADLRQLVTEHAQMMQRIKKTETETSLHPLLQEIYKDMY
Outline: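 HepG2 cells transiently transfected with GAL4-UAS multiplexed reporter units driven by exogenous chimeric NR-GAL4 proteins; 24 h compound exposure. Reporter mRNA measured by RT-PCR, 6-FAM primer extension, HpaI digestion and capillary electrophoresis; gain of signal fitted relative to DMSO.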

[12] = read-out: Intercellular Adhesion Molecule 1 (ICAM1), ICAM1 (gene 3383); test: BSK_3C_ICAM1: BioMAP Diversity Plus: 3C Assay for Intercellular Adhesion Molecule 1 (ICAM1) Biomarker Activity (AID 2283003); details: primary human endothelial cells (HUVEC); actives raise or lower the signal
Outline: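 Using DMSO as baseline, bidirectional curve fitting was applied to ICAM-1 ELISA signals from HUVEC in the 3C system, measured 24 h after compound addition.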

[13] = BSK_3C_Proliferation: Cell Proliferation Assessment in the BioMAP Diversity Plus: 3C Assay (AID 2283006); details: primary human endothelial cells (HUVEC);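 for AC50: potency may reflect either rise or fall in cell number versus DMSO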
Outline: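 Measured here: sulforhodamine B (0.1%) staining of TCA-fixed sub-confluent umbilical vein endothelial cultures 48 h post-dosing, absorbance 560 nm. DMSO served as negative control and baseline; both signal gain and loss were modelled.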

[14] = target: Peroxisome proliferator-activated receptor gamma (Homo sapiens) (UniProt P37231); test: ATG_PPARg_TRANS: Attagene TRANS-FACTORIAL HepG2 Assay for human Peroxisome Proliferator-activated Receptor-gamma (PPARg) (AID 2283007; active = hit-call score of the fitted dose curve at least 0.9, where 1 is the maximum)
Sequence of Peroxisome proliferator-activated receptor gamma (Homo sapiens) (P37231 whole entry, looked up, the tested form may be a part): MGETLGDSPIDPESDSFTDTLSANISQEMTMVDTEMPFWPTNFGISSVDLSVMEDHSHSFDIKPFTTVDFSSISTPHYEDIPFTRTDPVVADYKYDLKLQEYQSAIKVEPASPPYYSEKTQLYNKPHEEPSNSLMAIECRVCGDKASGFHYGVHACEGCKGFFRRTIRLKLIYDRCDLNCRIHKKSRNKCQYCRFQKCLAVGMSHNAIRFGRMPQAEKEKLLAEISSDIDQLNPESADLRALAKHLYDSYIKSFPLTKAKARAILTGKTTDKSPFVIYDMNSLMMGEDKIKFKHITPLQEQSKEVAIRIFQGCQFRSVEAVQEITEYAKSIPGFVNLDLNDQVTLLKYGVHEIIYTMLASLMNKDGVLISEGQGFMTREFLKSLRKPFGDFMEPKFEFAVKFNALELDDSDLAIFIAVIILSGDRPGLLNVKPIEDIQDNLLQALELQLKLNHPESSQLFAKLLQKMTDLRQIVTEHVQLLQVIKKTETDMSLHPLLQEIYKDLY
Outline: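 A TRANS-format multiplexed reporter assay measures activity of an exogenous chimeric NR-Gal4 protein in HepG2 cells. After 24 h of chemical exposure, reporter transcripts are amplified, fluorescently labelled and sized by capillary electrophoresis, with gain of signal scored against DMSO.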

[15] = target: Nuclear receptor subfamily 1 group I member 2 (Homo sapiens) (UniProt O75469); test: ATG_PXR_TRANS: Attagene TRANS-FACTORIAL HepG2 Assay for human Pregnane X Receptor (PXR) (AID 2283008; active = hit-call score of the fitted dose curve at least 0.9, where 1 is the maximum)
Sequence of Nuclear receptor subfamily 1 group I member 2 (Homo sapiens) (O75469 whole entry, looked up, the tested form may be a part): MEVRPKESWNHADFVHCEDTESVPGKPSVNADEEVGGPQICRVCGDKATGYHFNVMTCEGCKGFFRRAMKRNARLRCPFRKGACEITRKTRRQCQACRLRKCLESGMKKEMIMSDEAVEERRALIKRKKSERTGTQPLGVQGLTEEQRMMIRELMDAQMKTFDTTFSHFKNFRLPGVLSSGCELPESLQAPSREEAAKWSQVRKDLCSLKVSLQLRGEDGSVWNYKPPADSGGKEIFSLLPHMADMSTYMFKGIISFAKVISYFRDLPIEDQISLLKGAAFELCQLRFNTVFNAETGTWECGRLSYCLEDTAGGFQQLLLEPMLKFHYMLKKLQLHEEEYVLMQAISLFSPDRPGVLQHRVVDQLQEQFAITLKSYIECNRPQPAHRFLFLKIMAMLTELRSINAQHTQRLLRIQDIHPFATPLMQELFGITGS
Outline: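 Transactivation by exogenous PXR–GAL4 fusion measured as reporter transcript induction after 24 h compound treatment of transfected human HepG2 cells. Read-out via RT-PCR and capillary electrophoresis of labelled fragments, fitted upward relative to DMSO.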

[16] = target: human RAR-related Orphan Receptor beta (RORb), RORB (gene 6096) (UniProt Q92753); test: ATG_RORb_TRANS: Attagene TRANS-FACTORIAL HepG2 Assay for human RAR-related Orphan Receptor beta (RORb) (AID 2283010; active = hit-call score of the fitted dose curve at least 0.9, where 1 is the maximum)
Sequence of human RAR-related Orphan Receptor beta (RORb), RORB (gene 6096) (Q92753 whole entry, looked up, the tested form may be a part): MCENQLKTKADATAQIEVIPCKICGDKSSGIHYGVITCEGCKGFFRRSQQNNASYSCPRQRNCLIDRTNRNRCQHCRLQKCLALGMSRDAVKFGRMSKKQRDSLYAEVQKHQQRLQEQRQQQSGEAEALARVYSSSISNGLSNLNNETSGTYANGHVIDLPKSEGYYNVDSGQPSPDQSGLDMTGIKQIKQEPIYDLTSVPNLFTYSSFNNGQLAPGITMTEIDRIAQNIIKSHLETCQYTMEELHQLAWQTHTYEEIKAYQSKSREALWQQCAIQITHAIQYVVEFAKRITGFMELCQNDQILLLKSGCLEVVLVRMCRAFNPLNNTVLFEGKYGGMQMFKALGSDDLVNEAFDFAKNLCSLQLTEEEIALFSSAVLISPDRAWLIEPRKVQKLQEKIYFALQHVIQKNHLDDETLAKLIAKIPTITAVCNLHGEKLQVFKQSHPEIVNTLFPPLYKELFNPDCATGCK
Outline: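 Multiplexed transcription-factor reporter assay: HepG2 cells transiently carrying NR-Gal4/GAL4-UAS constructs, 24 h treatment, mRNA quantified by RT-PCR plus capillary electrophoresis fluorescence; activity scored as induction over DMSO.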

[17] = target: human Retinoic Acid Receptor gamma (RARg), RARG (gene 5916) (UniProt P13631); test: ATG_RARg_TRANS: Attagene TRANS-FACTORIAL HepG2 Assay for human Retinoic Acid Receptor gamma (RARg) (AID 2283009; active = hit-call score of the fitted dose curve at least 0.9, where 1 is the maximum)
Sequence of human Retinoic Acid Receptor gamma (RARg), RARG (gene 5916) (P13631 whole entry, looked up, the tested form may be a part): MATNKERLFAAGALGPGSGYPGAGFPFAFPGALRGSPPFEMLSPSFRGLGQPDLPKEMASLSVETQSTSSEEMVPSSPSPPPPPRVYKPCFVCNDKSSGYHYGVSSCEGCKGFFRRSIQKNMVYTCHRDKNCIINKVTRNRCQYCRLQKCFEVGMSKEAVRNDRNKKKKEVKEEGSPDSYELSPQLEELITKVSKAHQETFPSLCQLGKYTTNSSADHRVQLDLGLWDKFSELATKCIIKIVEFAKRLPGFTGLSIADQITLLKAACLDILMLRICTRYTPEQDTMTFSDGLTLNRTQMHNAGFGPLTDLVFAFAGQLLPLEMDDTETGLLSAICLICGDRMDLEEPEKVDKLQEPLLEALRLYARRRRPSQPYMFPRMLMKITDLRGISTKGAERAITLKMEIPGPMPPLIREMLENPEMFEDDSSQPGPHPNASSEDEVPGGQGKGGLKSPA
Outline: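 Gain-of-signal relative to DMSO is reported from fluorescent capillary electrophoresis of RT-PCR reporter products. These came from HepG2 cells expressing transfected RARg-GAL4 chimeras with UAS reporters, harvested 24 h after dosing.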

[18] = ATG_NF_kB_CIS: Attagene CIS-FACTORIAL HepG2 Assay for human Nuclear Factor Kappa B (NF-kB) (AID 2282991); details: HepG2 Attagene cis-factorial NF-kB reporter mRNA; actives raise or lower the signal
Outline: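 Endogenous transcription factor activity in HepG2 was captured via cis-regulated reporter constructs; after 24 h dosing, reporter mRNA was reverse-transcribed, amplified, fluorescently labelled and sized by capillary electrophoresis, with activity fitted bidirectionally relative to DMSO.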

Oc1cccc2cccnc12
outcome [1]: inactive | outcome [2]: inactive | AC50 [3]: 15.3 µM (active) and 1.64 µM (active) | AC50 [4]: 167 µM (active) | outcome [4]: inactive | outcome [5]: inactive | outcome [6]: inactive | outcome [7]: inactive | AC50 [8]: 10.4 µM (active) | AC50 [9]: 2.69 µM (active) | outcome [10]: inactive | outcome [11]: inactive | outcome [12]: inactive | AC50 [13]: 4.78 µM (active) | outcome [14]: inactive | outcome [15]: inactive | outcome [16]: inactive

CC1(C)Cc2cccc(O)c2O1
outcome [1]: inactive | outcome [2]: inactive | outcome [3]: inactive | outcome [4]: inactive | outcome [6]: inactive | outcome [7]: inactive | outcome [8]: inactive | outcome [12]: inactive | outcome [13]: inactive | outcome [15]: inactive | outcome [17]: inactive

c1ccc(N=NNc2ccccc2)cc1
AC50 [1]: 180 µM (active) | AC50 [2]: 168 µM (active) | AC50 [3]: 30.9 µM (active) | AC50 [4]: 117 µM (active) | outcome [5]: inactive | outcome [10]: inactive | outcome [11]: inactive | AC50 [14]: 65.7 µM (active) | AC50 [15]: 33.6 µM (active) | outcome [17]: inactive

COP(=O)(OC)O/C(=C\Cl)c1cc(Cl)c(Cl)cc1Cl
outcome [1]: inactive | AC50 [2]: 180 µM (active) | outcome [18]: inactive | AC50 [4]: 27.6 µM (active) | AC50 [5]: 161 µM (active) | AC50 [10]: 64.8 µM (active) | outcome [11]: inactive | AC50 [14]: 10.8 µM (active) | AC50 [15]: 0.862 µM (active)

ClCc1ccccn1
outcome [1]: inactive | outcome [2]: inactive | AC50 [3]: 44.3 µM (active) | AC50 [4]: 59.6 µM (active) | outcome [5]: inactive | outcome [10]: inactive | outcome [11]: inactive | outcome [14]: inactive | outcome [15]: inactive | outcome [16]: inactive

C=CC#N
outcome [1]: inactive | outcome [2]: inactive | outcome [18]: inactive | outcome [4]: inactive | outcome [5]: inactive | outcome [10]: inactive | outcome [14]: inactive

COc1cc2c(cc1OC)[C@@]13CCN4CC5=CCO[C@H]6CC(=O)N2[C@H]1[C@H]6[C@H]5C[C@H]43
outcome [1]: inactive | outcome [2]: inactive | outcome [18]: inactive | outcome [4]: inactive | outcome [5]: inactive | outcome [10]: inactive | outcome [14]: inactive | outcome [15]: inactive
